Values without a mark were called inactive. Results filed as inconclusive are left out. Where a call stands in place of a potency, no number is given. Calls of active or inactive are those of the source. Calls follow the shape of the dose curve; as a rule, active = well fitted curve in the direction sought with a large enough effect; inconclusive = small, poorly fitted or top-dose-only effect, or another doubt; inactive = no such curve, though single readings can be large; an effect the other way counts as inactive or inconclusive.
Tests used:
[1] = target: Nuclear receptor subfamily 1 group I member 3 (Homo sapiens) (UniProt Q14994); experiment: Primary qHTS for agonist of constitutive androstane receptor (CAR) against the NCATS DSHEA and TCM libraries (AID 1794839); settings: CAR agonist reporter cells, qHTS luminescence, CAR antagonist co-added at 0.75 µM; series mostly up to 40 µM;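 also: HepG2 cells expressing human CAR with a CYP2B6 reporter plus PK11195 antagonist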
Nuclear receptor subfamily 1 group I member 3 (Homo sapiens), sequence (Q14994 whole entry, looked up): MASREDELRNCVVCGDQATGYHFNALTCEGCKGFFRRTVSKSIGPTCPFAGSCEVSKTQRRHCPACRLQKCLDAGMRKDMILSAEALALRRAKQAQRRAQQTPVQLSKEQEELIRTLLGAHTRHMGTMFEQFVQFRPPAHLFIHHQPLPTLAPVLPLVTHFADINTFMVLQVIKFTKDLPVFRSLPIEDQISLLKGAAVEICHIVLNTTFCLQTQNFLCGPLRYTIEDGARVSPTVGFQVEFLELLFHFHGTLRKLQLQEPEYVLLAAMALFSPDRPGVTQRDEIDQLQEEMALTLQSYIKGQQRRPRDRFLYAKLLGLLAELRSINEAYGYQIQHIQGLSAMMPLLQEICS
In short: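 Luminescence from ONE-Glo luciferase was the agonist read-out in HepG2-CYP2B6-hCAR cells exposed 24 h to test substances. Wells also held the CAR antagonist PK11195 at 0.75 µM final. Viability was by CellTiter-Fluor fluorescence.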

[2] = HepG2 viability counterscreen (readout 2: ATP content) against the NCATS DSHEA and TCM libraries (AID 1794840); settings: ATP content luminescence; series mostly up to 27.3 µM
In short: (§1)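 1,000 HepG2 cells/well, 4 h attach; compounds ~24 h, 37C/5% CO2. Readout 1: GF-AFC 25 uM final, 30 min, fluorescence 380/510 nm. Readout 2: CellTiter-Glo, 30 min RT, luminescence.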

[3] = HepG2 viability counterscreen (readout 1: protease activity) against the NCATS DSHEA and TCM libraries (AID 1794841); settings: qHTS concentration series; series mostly up to 27.3 µM;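 also: cells exposed to compounds for about 24 h before the protease read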
In short: as §1

[4] = Quantitative High-Throughput drug screen in 47 multiple myeloma cell lines against the NCATS MIPE library collection: FR4_PLB cell viability assay (AID 1918924; also: nearly all actives have a fitted effect of over 35% in size; also: potency is read from the fitted curve at half-maximal effect); settings: FR4_PLB myeloma cells viability, CellTiter-Glo ATP, 48 h; series mostly up to 45.8 µM
In short: (§2)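 Primary qHTS used for cherry-picking: cells at 500/well, library compounds for 48 h (37C, 5% CO2), luminescent ATP assay.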

[5] = Quantitative High-Throughput drug screen in 47 multiple myeloma cell lines against the NCATS MIPE library collection: EJM_DSMZ cell viability assay (AID 1918926; also: nearly all actives have a fitted effect of over 30% in size; also: potency is read from the fitted curve at half-maximal effect); settings: EJM myeloma cell viability, CellTiter-Glo ATP, 48 h; series mostly up to 45.8 µM
In short: (§3)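 qHTS of the MIPE 4.0 collection: 500 myeloma cells/well, 48 h drug exposure at 37C in 5% CO2, then CellTiter-Glo for 5 min at room temperature before luminescence reading.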

[6] = Quantitative High-Throughput drug screen in 47 multiple myeloma cell lines against the NCATS MIPE library collection: AMO1_DSMZ cell viability assay (AID 1918927; also: nearly all actives have a fitted effect of over 30% in size; also: potency is read from the fitted curve at half-maximal effect); settings: AMO1 myeloma cells viability, CellTiter-Glo ATP luminescence, 48 h; series mostly up to 45.8 µM
In short: as §3

[7] = Quantitative High-Throughput drug screen in 47 multiple myeloma cell lines against the NCATS MIPE library collection: ARP1_JJKsccF8 cell viability assay (AID 1918928; also: nearly all actives have a fitted effect of over 40% in size; also: potency is read from the fitted curve at half-maximal effect); settings: ARP1 myeloma cells viability, CellTiter-Glo ATP, 48 h; series mostly up to 45.8 µM
In short: (§4)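 Luminescence from CellTiter-Glo, taken after 5 min at room temperature, reports cellular ATP as viability. Cells (500 per well) had been treated 48 h at 37 °C with MIPE 4.0 compounds, scaled between DMSO and medium-only controls.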

[8] = Quantitative High-Throughput drug screen in 47 multiple myeloma cell lines against the NCATS MIPE library collection: ARD_JJKsccE7 cell viability assay (AID 1918929; also: potency is read from the fitted curve at half-maximal effect); settings: ARD myeloma cell line viability, CellTiter-Glo, 48 h; series mostly up to 45.8 µM
In short: as §3

[9] = Quantitative High-Throughput drug screen in 47 multiple myeloma cell lines against the NCATS MIPE library collection: Karpas620_DSMZ cell viability assay (AID 1918959); settings: Karpas620 myeloma viability, CellTiter-Glo ATP luminescence, 48 h; series mostly up to 45.8 µM; also: nearly all actives have a fitted effect of over 30% in size; also: potency is read from the fitted curve at half-maximal effect
In short: as §2

[10] = Quantitative High-Throughput drug screen in 47 multiple myeloma cell lines against the NCATS MIPE library collection: KMM1_JCRB cell viability assay (AID 1918960); settings: KMM1 myeloma viability, CellTiter-Glo ATP luminescence, 48 h; series mostly up to 45.8 µM; also: nearly all actives have a fitted effect of over 30% in size; also: potency is read from the fitted curve at half-maximal effect
In short: as §4

[11] = Quantitative High-Throughput drug screen in 47 multiple myeloma cell lines against the NCATS MIPE library collection: JIM3_ECACC cell viability assay (AID 1918963; also: nearly all actives have a fitted effect of over 35% in size; also: potency is read from the fitted curve at half-maximal effect); settings: JIM3 myeloma viability, CellTiter-Glo ATP, 48 h; series mostly up to 45.8 µM
In short: as §2

[12] = target: Glutathione peroxidase 1 (Homo sapiens) (UniProt P07203); experiment: Primary qHTS Assay for Inhibitors of Recombinant Selenoprotein Glutathione Peroxidase 1 (GPX1) (AID 1845191); settings: recombinant GPX1, GR-coupled NADPH fluorescence, 15 min; series mostly up to 48.8 µM; also: nearly all actives have a fitted effect of over 65% in size
Glutathione peroxidase 1 (Homo sapiens), sequence (P07203 whole entry, looked up): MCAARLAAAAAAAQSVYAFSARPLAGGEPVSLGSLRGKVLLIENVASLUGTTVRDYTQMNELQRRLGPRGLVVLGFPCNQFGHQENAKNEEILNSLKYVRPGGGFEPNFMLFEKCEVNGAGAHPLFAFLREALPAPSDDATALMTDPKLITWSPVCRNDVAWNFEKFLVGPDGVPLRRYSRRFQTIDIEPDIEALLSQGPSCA
In short: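 10 nM GPX1 + cpd, 30 min RT; start w/ 1 mM GSH, 0.5 mM cumene hydroperoxide, 0.5 mM NADPH, 100 nM GR, 0.01% BSA; buffer 50 mM Tris-HCl pH 7.5, 2 mM EDTA, 150 mM NaCl; Fl 340/450, 0 & 15 min.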

[13] = target: Phospholipid hydroperoxide glutathione peroxidase GPX4 (Homo sapiens) (UniProt P36969); experiment: Primary qHTS Assay for Inhibitors of Recombinant Selenoprotein Glutathione Peroxidase 4 (GPX4) (AID 1845192); settings: recombinant GPX4, GR-coupled NADPH fluorescence, 15 min; series mostly up to 50 µM; also: nearly all actives have a fitted effect of over 65% in size
Phospholipid hydroperoxide glutathione peroxidase GPX4 (Homo sapiens), sequence (P36969 whole entry, looked up): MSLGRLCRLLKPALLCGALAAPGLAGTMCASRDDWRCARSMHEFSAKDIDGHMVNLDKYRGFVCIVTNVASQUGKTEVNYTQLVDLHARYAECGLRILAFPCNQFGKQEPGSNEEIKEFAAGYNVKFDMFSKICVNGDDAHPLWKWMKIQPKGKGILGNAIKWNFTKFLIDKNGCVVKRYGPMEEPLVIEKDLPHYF
In short: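 NADPH consumption, followed by fluorescence at 340/450 nm between 0 and 15 min, reports GPX4 activity via coupled glutathione reductase (100 nM). Enzyme 200 nM was pre-exposed to compound 30 min; 0.5 mM cumene hydroperoxide and 1 mM GSH served as substrates.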

[14] = target: Luciferin 4-monooxygenase (Photinus pyralis) (UniProt P08659); experiment: Primary firefly luciferase (FLuc) qHTS assay for identification of artifact compounds. (AID 1845220); settings: purified firefly luciferase, luminescence, 5 min; series mostly up to 54.1 µM; also: nearly all actives have a fitted effect of over 60% in size; also: potency is read from the fitted curve at half-maximal effect
In short: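 FLuc 10 nM; luciferin 10 uM; ATP 10 uM; Tris-acetate pH 7.6, Mg-acetate 10 mM; 15 min RT preincubation; 5 min reaction; luminescence.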

[15] = tested on: Nanoluciferase (engineered Oplophorus gracilirostris luciferase); experiment: Primary Nanoluciferase (NLuc) qHTS assay for identification of artifact compounds. (AID 1845222); settings: NLuc-conditioned medium, Nano-Glo luminescence, 5 min; series mostly up to 54.1 µM;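 also: NLuc secreted into diluted conditioned medium of S16 cells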
In short: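 NLuc from S16 cell medium (1:55) plus test compounds, 15 min, room temperature. Luminescence after Nano-Glo (1:100) addition, 5 min.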

[16] = Primary fluorescence-based thiol-reactive (MSTI) qHTS assay for identification of artifact compounds. (AID 1845221); settings: MSTI thiol-reactivity probe, 1 h; series mostly up to 53.8 µM;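 also: thiol-reactive compounds lower the probe fluorescence signal; nearly all actives have a fitted effect of over 65% in size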
In short: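 Thiol-reactive compounds detected by quenching of 4 uM MSTI fluorescence (525/598 nm) after 1 h room-temperature dark incubation in PBS pH 7.4, 2% DMSO. qHTS titration; percent inhibition Hill-fitted against Acetyl-MSTI/MSTI controls.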

[17] = Quantitative High-Throughput drug screen in 47 multiple myeloma cell lines against the NCATS MIPE library collection: Delta47_JCRB cell viability assay (AID 1918925; also: potency is read from the fitted curve at half-maximal effect; nearly all actives have a fitted effect of over 45% in size); settings: Delta47 myeloma viability, CellTiter-Glo ATP, 48 h; series mostly up to 45.8 µM
In short: as §3

[18] = Quantitative High-Throughput drug screen in 47 multiple myeloma cell lines against the NCATS MIPE library collection: Karpas417_ECACC cell viability assay (AID 1918961); settings: Karpas417 myeloma viability, CellTiter-Glo ATP luminescence, 48 h; viability (% of DMSO): at 45.8 µM (top of the series); also: potency is read from the fitted curve at half-maximal effect
In short: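 We plated 500 myeloma cells per well, pinned in MIPE 4.0 compounds, and incubated for 48 hours at 37C. ATP was then quantified with CellTiter-Glo, with DMSO and media-only wells defining 100% and 0%.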

[19] = Quantitative High-Throughput drug screen in 47 multiple myeloma cell lines against the NCATS MIPE library collection: KHM11_PLB cell viability assay (AID 1918962); settings: KHM11 myeloma cell viability, CellTiter-Glo ATP luminescence, 48 h; series mostly up to 45.8 µM; also: potency is read from the fitted curve at half-maximal effect; nearly all actives have a fitted effect of over 35% in size
In short: as §2

[20] = Quantitative High-Throughput drug screen in 47 multiple myeloma cell lines against the NCATS MIPE library collection: JIM1_ECACC cell viability assay (AID 1918964; also: potency is read from the fitted curve at half-maximal effect); settings: JIM1 myeloma viability, CellTiter-Glo ATP luminescence, 48 h; series mostly up to 45.8 µM
In short: as §3

| SMILES | outcome [1] | outcome [2] | outcome [3] | Potency [4] | Potency [5] | Potency [6] | Potency [7] | Potency [8] | Potency [9] | Potency [10] | Potency [11] | Potency [12] | Potency [13] | Potency [14] | outcome [15] | Potency [16] | Potency [17] | Potency [18] | Potency [19] | Potency [20] |
| --- | --- | --- | --- | --- | --- | --- | --- | --- | --- | --- | --- | --- | --- | --- | --- | --- | --- | --- | --- | --- |
| O=C1c2c(O)cccc2[C@@H]([C@@H]2O[C@H](CO)[C@@H](O)[C@H](O)[C@H]2O)c2cc(CO)cc(O)c21 | inactive | inactive | inactive | inactive | inactive | inactive | inactive | inactive | inactive | inactive | inactive | – | – | – | – | – | – | – | – | – |
| c1ccc2c(Oc3nc(Nc4ccc(N5CCOCC5)cc4)c4ncn(C5CCCCC5)c4n3)cccc2c1 | – | – | – | inactive | – | 9.35 µM (active) | – | – | inactive | – | 18.7 µM (active) | inactive | inactive | inactive | inactive | – | – | – | – | – |
| Cc1cnc(Nc2ccc(CN3CCOCC3)cc2)nc1Nc1cccc(S(=O)(=O)NC(C)(C)C)c1 | – | – | – | 2.64 µM (active) | 5.9 µM (active) | – | 3.32 µM (active) | – | – | – | 2.64 µM (active) | inactive | inactive | inactive | inactive | inactive | – | – | – | – |
| O=C(Nc1cc2cc[nH]c2cn1)c1ccccc1 | – | – | – | 14.8 µM (active) | 8.33 µM (active) | 10.5 µM (active) | – | 10.5 µM (active) | 4.69 µM (active) | – | 7.43 µM (active) | inactive | inactive | 2.39 µM (active) | inactive | inactive | 9.35 µM (active) | 2.96 µM (active) | 7.43 µM (active) | – |
| FC(F)(F)c1ccc(Nc2nc3ccc(Oc4ccnc(-c5ncc(C(F)(F)F)[nH]5)c4)cc3[nH]2)cc1 | – | – | – | – | – | 16.6 µM (active) | 20.9 µM (active) | 14.8 µM (active) | 26.4 µM (active) | 18.7 µM (active) | 23.5 µM (active) | inactive | inactive | inactive | inactive | inactive | – | – | 20.9 µM (active) | 11.8 µM (active) |
| C=C(C)[C@@H]1CC[C@]2(C(=O)O)CC[C@]3(C)[C@H](CC[C@@H]4[C@@]5(C)CC[C@H](O)C(C)(C)[C@@H]5CC[C@]43C)[C@@H]12 | inactive | inactive | inactive | inactive | inactive | inactive | inactive | inactive | inactive | inactive | inactive | inactive | inactive | – | – | – | – | – | 3.72 µM (active) | inactive |
| C[C@H]1[C@@H](OC(=O)CCC(=O)O)O[C@@H]2O[C@@]3(C)CC[C@@H]4[C@H](C)CC[C@@H]1[C@@]24OO3 | – | – | – | 11.8 µM (active) | 14.8 µM (active) | 0.833 µM (active) | 2.35 µM (active) | 1.48 µM (active) | 0.166 µM (active) | 0.332 µM (active) | – | inactive | inactive | inactive | inactive | inactive | 5.26 µM (active) | – | 3.32 µM (active) | 0.935 µM (active) |

— PubChem BioAssay (NCATS)
